Consider one sequence from PMC7862700, “An all-to-all approach to the identification of sequence-specific readers for epigenetic DNA modifications on cytosine”.

Common to all, as to experiment: DAPPL (digital affinity profiling via proximity ligation, sequencing); 10 mM Tris-HCl pH 7.5, 50 mM NaCl, 1 mM DTT, 4% glycerol, room temperature, 30 min; GST-TFs on glutathione beads, 16-mer random dsDNA library, 0.1% formaldehyde crosslink after washing; high values mean tight binding
One experiment deals with T1, FEV (Homo sapiens, UniProt Q99581 1-238).
T1 sequence: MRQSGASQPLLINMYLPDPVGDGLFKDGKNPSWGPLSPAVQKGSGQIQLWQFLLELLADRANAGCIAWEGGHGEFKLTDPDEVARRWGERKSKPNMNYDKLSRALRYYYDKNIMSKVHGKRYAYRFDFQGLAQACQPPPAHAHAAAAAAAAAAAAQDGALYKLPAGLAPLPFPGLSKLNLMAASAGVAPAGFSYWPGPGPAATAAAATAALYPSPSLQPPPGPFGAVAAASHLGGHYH
The conditions noted are these: protein: recombinant; tags: N-terminal GST; dsDNA, one strand shown. The method, boiled down: (§1)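 Binding signal is given per hexamer as its read frequency for a factor divided by its frequency in the tag-only sample. GST-fused human transcription factors were expressed in yeast, captured on glutathione beads, barcoded with DNA and pooled with that sample, then incubated with 200 nmole of a 16-mer random double-stranded DNA library in Tris/NaCl/DTT/glycerol buffer for 30 min at room temperature. The pools were then washed, crosslinked, proximity-ligated, amplified by PCR and sequenced on an Illumina NextSeq500.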

Another experiment has as its target ETV5 (Homo sapiens, UniProt P41161 1-510). The conditions noted are these: protein: recombinant; tags: N-terminal GST; dsDNA, one strand shown. Summed up: as §1
In a further experiment the target is HSF1 (Homo sapiens, UniProt Q00613 1-529). The conditions noted are these: protein: recombinant; tags: N-terminal GST; chain copies: 3; dsDNA, one strand shown. The method, boiled down: as §1
In a further experiment the target is T2, SPIC (Homo sapiens, UniProt Q8N5J4 1-248).
T2 sequence: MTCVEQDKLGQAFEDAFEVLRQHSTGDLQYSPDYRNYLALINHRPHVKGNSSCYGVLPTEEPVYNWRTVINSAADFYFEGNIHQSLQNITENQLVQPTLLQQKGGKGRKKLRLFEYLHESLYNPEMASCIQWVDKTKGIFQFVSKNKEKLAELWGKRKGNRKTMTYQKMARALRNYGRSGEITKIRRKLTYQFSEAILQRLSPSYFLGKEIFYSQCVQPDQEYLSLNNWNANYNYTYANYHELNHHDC
As to conditions: protein: recombinant; tags: N-terminal GST; dsDNA, one strand shown. The method, boiled down: as §1

For another experiment, the target named is ELF4 (Homo sapiens, UniProt Q99607 1-663). The conditions noted are these: protein: recombinant; tags: N-terminal GST; dsDNA, one strand shown. The method, boiled down: as §1
The next experiment deals with T3, ELK4 (Homo sapiens, UniProt P28324-2 1-405).
T3 sequence: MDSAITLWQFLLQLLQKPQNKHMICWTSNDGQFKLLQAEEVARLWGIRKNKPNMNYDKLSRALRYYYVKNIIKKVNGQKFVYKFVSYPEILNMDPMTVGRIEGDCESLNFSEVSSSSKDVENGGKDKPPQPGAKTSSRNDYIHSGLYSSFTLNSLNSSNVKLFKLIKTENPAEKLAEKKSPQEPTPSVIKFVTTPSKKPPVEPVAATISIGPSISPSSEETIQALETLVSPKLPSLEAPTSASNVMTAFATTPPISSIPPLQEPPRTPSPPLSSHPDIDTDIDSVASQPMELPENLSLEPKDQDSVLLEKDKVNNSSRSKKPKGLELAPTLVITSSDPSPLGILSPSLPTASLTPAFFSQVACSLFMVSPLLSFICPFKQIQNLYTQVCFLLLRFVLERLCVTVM
The conditions noted are these: protein: recombinant; tags: N-terminal GST; dsDNA, one strand shown. Summed up: as §1

A further experiment addresses T4, ETV2 (Homo sapiens, UniProt O00321 1-342).
T4 sequence: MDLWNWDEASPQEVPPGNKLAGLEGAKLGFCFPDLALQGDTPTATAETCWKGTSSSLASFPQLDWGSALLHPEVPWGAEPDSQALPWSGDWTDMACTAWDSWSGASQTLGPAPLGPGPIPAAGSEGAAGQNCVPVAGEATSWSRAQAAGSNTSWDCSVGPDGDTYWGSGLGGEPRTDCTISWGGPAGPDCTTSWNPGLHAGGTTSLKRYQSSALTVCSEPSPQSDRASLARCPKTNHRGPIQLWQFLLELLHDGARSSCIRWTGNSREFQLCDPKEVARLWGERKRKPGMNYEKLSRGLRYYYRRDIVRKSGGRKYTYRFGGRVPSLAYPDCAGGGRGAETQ
As to conditions: protein: recombinant; tags: N-terminal GST; dsDNA, one strand shown. The method, boiled down:
as §1

A further experiment has as its target T5, ELF3 (Homo sapiens, UniProt P78545 1-371).
T5 sequence: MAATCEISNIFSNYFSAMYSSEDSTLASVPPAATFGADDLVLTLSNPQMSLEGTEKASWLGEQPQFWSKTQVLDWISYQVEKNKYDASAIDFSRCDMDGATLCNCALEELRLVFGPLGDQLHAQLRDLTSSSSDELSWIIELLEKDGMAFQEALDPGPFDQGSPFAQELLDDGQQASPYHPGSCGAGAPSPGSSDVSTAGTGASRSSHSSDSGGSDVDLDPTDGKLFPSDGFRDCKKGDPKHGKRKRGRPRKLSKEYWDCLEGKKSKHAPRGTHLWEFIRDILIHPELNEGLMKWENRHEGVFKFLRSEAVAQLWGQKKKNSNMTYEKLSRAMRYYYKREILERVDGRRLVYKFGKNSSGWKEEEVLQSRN
As to conditions: protein: recombinant; tags: N-terminal GST; dsDNA, one strand shown. Summed up: as §1

Another experiment deals with CRX (Homo sapiens, UniProt O43186 1-299). As to conditions: protein: recombinant; tags: N-terminal GST; dsDNA, one strand shown. Summed up: as §1
In another experiment the target is ETV1 (Homo sapiens, UniProt P50549 1-477). The conditions noted are these: protein: recombinant; tags: N-terminal GST; dsDNA, one strand shown. The method, boiled down: as §1
The target in the next experiment is T6, ERF (Homo sapiens, UniProt P50548 1-548).
T6 sequence: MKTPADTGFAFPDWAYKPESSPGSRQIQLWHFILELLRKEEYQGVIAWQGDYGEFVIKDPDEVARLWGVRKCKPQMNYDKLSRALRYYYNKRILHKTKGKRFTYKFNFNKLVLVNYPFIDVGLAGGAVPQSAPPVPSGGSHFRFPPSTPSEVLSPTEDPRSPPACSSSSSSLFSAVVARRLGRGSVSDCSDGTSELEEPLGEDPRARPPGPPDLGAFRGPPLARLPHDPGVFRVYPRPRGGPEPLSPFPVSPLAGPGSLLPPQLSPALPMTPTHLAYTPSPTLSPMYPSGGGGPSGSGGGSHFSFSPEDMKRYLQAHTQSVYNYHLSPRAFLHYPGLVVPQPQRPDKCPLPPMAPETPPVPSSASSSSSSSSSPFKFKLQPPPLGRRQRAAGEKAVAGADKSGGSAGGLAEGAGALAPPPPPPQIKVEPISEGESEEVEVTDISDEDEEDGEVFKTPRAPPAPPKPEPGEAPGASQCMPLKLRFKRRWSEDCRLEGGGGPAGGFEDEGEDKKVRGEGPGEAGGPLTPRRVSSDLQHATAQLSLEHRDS
The conditions noted are these: protein: recombinant; tags: N-terminal GST; dsDNA, one strand shown. The method, boiled down:
as §1

The target in a further experiment is T7, ETV3L (Homo sapiens, UniProt Q6ZN32 1-361).
T7 sequence: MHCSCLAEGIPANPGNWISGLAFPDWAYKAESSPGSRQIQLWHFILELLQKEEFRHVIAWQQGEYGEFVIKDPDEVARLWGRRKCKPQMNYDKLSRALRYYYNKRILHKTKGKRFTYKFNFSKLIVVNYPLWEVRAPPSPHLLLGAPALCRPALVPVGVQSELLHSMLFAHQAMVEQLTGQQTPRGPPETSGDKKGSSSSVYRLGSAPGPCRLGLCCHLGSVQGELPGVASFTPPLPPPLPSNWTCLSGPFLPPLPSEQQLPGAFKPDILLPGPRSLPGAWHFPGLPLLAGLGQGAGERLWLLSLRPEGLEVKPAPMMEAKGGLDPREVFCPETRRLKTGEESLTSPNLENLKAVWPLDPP
As to conditions: protein: recombinant; tags: N-terminal GST; dsDNA, one strand shown. The method, boiled down: as §1

The target of another experiment is T8, ETS2 (Homo sapiens, UniProt P15036 1-469).
T8 sequence: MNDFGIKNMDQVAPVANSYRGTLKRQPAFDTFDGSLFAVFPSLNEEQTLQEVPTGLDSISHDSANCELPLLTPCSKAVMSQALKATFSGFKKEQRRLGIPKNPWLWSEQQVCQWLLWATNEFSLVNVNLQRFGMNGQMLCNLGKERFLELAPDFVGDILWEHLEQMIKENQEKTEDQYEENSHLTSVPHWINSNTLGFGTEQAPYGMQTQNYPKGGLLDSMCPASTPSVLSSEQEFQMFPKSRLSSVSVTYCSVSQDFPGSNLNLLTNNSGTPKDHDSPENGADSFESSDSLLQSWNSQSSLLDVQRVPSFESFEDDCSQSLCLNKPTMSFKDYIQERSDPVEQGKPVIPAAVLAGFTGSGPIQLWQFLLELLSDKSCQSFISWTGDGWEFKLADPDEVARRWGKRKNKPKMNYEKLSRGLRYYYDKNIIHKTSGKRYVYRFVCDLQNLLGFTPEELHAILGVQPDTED
As to conditions: protein: recombinant; tags: N-terminal GST; dsDNA, one strand shown. Summed up: as §1

A further experiment has as its target T9, SPDEF (Homo sapiens, UniProt O95238 1-335).
T9 sequence: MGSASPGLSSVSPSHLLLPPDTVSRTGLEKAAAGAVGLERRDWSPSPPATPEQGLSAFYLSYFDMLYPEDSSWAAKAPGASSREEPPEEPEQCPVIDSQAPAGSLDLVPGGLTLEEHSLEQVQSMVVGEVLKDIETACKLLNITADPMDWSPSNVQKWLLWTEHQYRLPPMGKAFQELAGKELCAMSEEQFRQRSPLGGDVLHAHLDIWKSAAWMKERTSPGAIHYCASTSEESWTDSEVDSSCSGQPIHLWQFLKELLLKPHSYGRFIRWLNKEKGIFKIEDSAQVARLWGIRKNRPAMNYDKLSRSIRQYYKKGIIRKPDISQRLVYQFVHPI
The conditions noted are these: protein: recombinant; tags: N-terminal GST; dsDNA, one strand shown. The method, boiled down:
as §1

A further experiment deals with T10, ETV7 (Homo sapiens, UniProt Q9Y603 1-341).
T10 sequence: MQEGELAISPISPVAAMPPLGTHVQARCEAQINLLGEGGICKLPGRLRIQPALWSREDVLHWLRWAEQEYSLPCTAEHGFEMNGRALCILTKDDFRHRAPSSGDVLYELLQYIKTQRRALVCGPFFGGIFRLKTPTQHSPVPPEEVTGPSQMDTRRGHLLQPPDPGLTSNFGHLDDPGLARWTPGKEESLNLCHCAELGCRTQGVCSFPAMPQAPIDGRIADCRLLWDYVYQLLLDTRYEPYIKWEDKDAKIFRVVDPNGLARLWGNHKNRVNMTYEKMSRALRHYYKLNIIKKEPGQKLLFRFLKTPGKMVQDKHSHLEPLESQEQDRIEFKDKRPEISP
The conditions noted are these: protein: recombinant; tags: N-terminal GST; dsDNA, one strand shown. The method, boiled down: as §1

Another experiment deals with T11, ELF5 (Homo sapiens, UniProt Q9UKW6-2 1-255).
T11 sequence: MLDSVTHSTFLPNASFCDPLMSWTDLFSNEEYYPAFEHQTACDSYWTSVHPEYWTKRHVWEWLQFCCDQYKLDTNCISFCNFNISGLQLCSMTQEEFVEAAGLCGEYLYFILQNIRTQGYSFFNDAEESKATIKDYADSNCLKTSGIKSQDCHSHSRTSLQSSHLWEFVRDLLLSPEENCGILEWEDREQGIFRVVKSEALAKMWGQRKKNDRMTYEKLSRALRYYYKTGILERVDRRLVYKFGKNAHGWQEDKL
As to conditions: protein: recombinant; tags: N-terminal GST; dsDNA, one strand shown. The method, boiled down: as §1

The target in another experiment is T12, ETV3 (Homo sapiens, UniProt P41162-2 1-143).
T12 sequence: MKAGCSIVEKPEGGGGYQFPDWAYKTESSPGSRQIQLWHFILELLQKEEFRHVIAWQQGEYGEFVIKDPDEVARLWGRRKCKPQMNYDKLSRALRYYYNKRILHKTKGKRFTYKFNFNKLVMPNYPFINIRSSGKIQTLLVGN
The conditions noted are these: protein: recombinant; tags: N-terminal GST; dsDNA, one strand shown. The method, boiled down:
as §1

For another experiment, the target named is ETV6 (Homo sapiens, UniProt P41212 1-452). As to conditions: protein: recombinant; tags: N-terminal GST; dsDNA, one strand shown. Summed up:
as §1

ELF4, sequence (Q99607 whole entry): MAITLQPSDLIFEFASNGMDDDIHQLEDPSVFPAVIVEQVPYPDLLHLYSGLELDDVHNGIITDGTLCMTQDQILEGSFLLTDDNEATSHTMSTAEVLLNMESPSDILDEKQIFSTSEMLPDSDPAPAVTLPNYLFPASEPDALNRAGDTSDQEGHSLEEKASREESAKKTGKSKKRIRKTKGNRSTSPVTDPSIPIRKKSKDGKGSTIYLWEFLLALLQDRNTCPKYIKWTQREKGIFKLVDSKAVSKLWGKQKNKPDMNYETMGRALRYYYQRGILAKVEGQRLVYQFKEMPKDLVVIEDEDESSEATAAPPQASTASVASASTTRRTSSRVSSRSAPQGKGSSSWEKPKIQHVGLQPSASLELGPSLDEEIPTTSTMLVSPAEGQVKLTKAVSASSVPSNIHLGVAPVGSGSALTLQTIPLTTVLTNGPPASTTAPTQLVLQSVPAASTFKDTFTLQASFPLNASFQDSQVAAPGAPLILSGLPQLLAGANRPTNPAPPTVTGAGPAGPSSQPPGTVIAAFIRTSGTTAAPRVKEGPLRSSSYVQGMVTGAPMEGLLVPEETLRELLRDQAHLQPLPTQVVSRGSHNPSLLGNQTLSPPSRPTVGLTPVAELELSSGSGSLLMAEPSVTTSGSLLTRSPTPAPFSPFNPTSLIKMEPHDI
CRX, sequence (O43186 whole entry): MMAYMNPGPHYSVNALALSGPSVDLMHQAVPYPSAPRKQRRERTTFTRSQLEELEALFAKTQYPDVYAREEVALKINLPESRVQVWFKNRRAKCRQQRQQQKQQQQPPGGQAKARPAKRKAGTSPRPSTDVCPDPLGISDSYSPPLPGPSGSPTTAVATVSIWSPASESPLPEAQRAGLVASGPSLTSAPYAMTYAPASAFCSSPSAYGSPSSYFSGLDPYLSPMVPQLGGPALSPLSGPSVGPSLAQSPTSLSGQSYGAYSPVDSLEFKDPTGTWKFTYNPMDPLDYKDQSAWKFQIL
ETV6, sequence (P41212 whole entry): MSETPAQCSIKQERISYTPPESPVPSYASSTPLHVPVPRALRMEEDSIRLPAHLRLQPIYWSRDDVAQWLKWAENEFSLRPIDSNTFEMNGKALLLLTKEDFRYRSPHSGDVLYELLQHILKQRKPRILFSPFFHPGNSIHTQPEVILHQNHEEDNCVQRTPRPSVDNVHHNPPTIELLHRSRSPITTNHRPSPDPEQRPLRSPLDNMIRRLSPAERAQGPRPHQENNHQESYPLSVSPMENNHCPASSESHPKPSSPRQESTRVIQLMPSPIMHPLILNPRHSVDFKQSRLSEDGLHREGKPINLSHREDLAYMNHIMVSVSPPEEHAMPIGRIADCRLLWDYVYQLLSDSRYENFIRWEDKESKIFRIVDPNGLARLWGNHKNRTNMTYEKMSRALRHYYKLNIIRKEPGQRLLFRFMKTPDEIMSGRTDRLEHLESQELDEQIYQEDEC
HSF1, sequence (Q00613 whole entry): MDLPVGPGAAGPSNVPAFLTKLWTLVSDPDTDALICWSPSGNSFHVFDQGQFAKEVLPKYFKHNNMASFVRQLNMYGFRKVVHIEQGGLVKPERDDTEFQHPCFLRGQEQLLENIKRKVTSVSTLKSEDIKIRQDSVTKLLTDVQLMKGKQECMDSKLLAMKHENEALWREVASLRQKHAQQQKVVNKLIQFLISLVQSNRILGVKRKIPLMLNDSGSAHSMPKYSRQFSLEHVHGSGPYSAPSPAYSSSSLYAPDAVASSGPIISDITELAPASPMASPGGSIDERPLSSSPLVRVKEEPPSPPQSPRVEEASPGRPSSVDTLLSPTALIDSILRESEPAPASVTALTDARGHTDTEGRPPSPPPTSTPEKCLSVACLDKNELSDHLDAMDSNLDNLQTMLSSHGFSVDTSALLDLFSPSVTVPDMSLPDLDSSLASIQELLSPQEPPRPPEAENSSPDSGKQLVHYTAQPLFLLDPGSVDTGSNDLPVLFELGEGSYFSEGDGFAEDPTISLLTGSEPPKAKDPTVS
ETV5, sequence (P41161 whole entry): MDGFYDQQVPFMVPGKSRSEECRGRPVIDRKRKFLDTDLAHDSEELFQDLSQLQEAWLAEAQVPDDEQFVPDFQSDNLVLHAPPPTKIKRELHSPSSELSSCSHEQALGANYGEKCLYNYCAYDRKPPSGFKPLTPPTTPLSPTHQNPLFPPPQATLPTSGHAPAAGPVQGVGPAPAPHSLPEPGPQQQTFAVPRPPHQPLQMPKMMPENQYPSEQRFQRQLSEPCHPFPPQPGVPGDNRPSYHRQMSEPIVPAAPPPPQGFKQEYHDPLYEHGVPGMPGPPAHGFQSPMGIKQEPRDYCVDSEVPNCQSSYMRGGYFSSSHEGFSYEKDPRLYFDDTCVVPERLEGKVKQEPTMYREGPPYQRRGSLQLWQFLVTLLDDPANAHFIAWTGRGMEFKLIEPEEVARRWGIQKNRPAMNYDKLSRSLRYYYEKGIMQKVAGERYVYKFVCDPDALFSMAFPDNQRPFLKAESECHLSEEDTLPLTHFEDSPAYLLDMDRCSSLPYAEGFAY
ETV1, sequence (P50549 whole entry): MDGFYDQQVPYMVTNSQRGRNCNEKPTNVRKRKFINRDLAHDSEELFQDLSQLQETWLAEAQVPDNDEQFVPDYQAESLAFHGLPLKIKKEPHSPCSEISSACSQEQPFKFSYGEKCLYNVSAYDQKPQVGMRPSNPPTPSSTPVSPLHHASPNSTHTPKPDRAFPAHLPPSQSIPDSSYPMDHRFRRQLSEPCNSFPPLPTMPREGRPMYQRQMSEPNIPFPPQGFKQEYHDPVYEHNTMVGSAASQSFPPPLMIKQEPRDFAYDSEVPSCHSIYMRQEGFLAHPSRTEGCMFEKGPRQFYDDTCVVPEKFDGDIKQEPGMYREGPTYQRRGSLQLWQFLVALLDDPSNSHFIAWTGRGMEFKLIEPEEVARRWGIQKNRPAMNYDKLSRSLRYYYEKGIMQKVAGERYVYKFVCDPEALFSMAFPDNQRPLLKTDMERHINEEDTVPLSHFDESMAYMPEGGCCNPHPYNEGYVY

Take TTCTCC: the binding signal with FEV was 1.63 fold enrichment (6-mer frequency, TF over GST control); with ETV5, 1.49 fold enrichment (6-mer frequency, TF over GST control); with HSF1, 1.98 fold enrichment (6-mer frequency, TF over GST control); with SPIC, 1.37 fold enrichment (6-mer frequency, TF over GST control); with ELF4, 1.51 fold enrichment (6-mer frequency, TF over GST control); with ELK4, 1.63 fold enrichment (6-mer frequency, TF over GST control). The binding signal with ETV2 is 1.39 fold enrichment (6-mer frequency, TF over GST control); in the experiment with ELF3, 1.4 fold enrichment (6-mer frequency, TF over GST control); with CRX it was 1.51 fold enrichment (6-mer frequency, TF over GST control); in the experiment with ETV1 it was 1.45 fold enrichment (6-mer frequency, TF over GST control); with ERF it was 1.53 fold enrichment (6-mer frequency, TF over GST control); with ETV3L, 1.58 fold enrichment (6-mer frequency, TF over GST control). Also, the binding signal with ETS2 is 1.53 fold enrichment (6-mer frequency, TF over GST control); with SPDEF, 1.52 fold enrichment (6-mer frequency, TF over GST control); in the experiment with ETV7 it was 1.46 fold enrichment (6-mer frequency, TF over GST control); with ELF5, 1.51 fold enrichment (6-mer frequency, TF over GST control); in the experiment with ETV3, 1.5 fold enrichment (6-mer frequency, TF over GST control); with ETV6 it was 1.48 fold enrichment (6-mer frequency, TF over GST control).
